The text below walks through data of PubChem BioAssay (EPA / NIEHS).

Calls of active or inactive are those of the source. The calls were made as follows: active = hit-call score of the fitted dose curve at least 0.9, where 1 is the maximum; inactive = score below 0.9.

E-selectin (Homo sapiens), sequence (P16581 whole entry, looked up): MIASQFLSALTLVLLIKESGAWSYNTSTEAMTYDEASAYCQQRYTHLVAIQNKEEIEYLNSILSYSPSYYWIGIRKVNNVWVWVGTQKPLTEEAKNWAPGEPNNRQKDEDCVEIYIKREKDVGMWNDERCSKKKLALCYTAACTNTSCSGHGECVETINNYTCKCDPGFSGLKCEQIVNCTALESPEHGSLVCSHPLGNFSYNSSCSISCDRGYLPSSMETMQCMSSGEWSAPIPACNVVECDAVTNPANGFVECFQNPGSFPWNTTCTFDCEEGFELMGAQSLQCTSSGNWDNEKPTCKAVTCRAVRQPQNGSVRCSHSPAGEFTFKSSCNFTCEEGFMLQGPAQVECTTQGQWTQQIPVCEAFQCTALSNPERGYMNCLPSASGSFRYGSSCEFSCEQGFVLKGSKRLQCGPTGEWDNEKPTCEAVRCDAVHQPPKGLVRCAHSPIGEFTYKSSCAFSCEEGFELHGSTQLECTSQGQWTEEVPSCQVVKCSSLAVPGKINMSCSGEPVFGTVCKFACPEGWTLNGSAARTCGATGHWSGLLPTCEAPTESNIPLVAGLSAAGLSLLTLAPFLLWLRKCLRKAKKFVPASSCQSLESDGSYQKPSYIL

Read-out in the assay: E-selectin (Homo sapiens) (UniProt P16581)
The assay can be described thus: BSK_LPS_Eselectin: BioMAP Diversity Plus: LPS Assay for Eselectin Biomarker Activity (AID 2283077). To be noted: primary human HUVEC with PBMC; actives raise or lower the signal. On the procedure: BSK_LPS is a cell-based, multiplexed-readout assay that uses umbilical vein endothelium and peripheral blood mononuclear cells, a human vascular primary cell co-culture, with measurements taken at 24 hours after chemical dosing in a 96-well plate.BSK_LPS_Eselectin is an assay component measured in the BSK_LPS assay. It measures E-selectin antibody related to regulation of gene expression using ELISA technology.Data from the assay component BSK_LPS_Eselectin was analyzed into 1 assay endpoint. This assay endpoint, BSK_LPS_Eselectin, was analyzed with bidirectional fitting relative to DMSO as the negative control and baseline of activity. Using a type of binding reporter, gain or loss-of-signal activity can be used to understand changes in the signaling as they relate to the gene SELE. Furthermore, this assay endpoint can be referred to as a primary readout, because this assay has produced multiple assay endpoints where this one serves a signaling function. To generalize the intended target to other relatable targets, this assay endpoint is annotated to the cell adhesion molecules intended target family, where the subfamily is selectins.
The levels of cell surface (or secreted, indicated by the prefix "s") biomarker endpoints were measured by ELISA. Overt cytotoxicity to cells in confluent adherent cultures (all systems other than the BT system) was assessed by measuring total protein levels using sulforhodamine B (SRB) staining in parallel cultures at the time of biomarker measurements, indicated as SRB endpoints. For proliferation assays for adherent cell types, individual cell types are cultured at sub-confluence and relative cell numbers quantified by SRB staining at time points optimized for each system (48 h: 3C and CASM3C systems; 72 h: BT and HDF3CGF systems; 96 h: SAg system). SRB was performed by staining cells with 0.1% SRB after fixation with 10% TCA and reading wells at 560 nm.Viability and proliferation of PBMC (T cells) was quantified by Alamar Blue reduction for the SAg and BT systems. For PBMC viability (referred to as PBMC Cytotoxicity within the assay endpoint names), cells were plated (75,000/well in a 96-well plate) and then chemical samples added for 1 h before addition of activators, SEB and TSST-1 (20 ng/mL final concentration each). Cells were incubated for 90 h. Then, Alamar Blue (20 uL/well) (Invitrogen, Cat DAL1100) was added for 6 h, and the plates were read with a fluorescence microplate reader at 546/580 nm (excitation/emission). For PBMC proliferation, cells were plated and activated as above but incubated for only 16 h prior to addition of Alamar Blue. Plates were read after 6 h.
For `OCC(F)(F)OC(F)(F)C(F)(F)OC(F)(F)C(F)(F)OC(F)(F)F`, the outcome was inactive. Still for that read-out and setting: the same measure for `COP(N)(=S)OC`: “inactive”.

Regarding `Nc1ccc(Cl)cc1`, the result was inactive.

On to `FC(F)(F)C(F)(C(F)(F)F)C(F)(F)C(F)(F)CC1CO1` (stereo not given), for which the outcome was inactive. The same measure, in the same setting: the same measure for `OCC1CO1` (stereo not given): “inactive”; for `CCOP(=S)(OCC)SCS(=O)(=O)CC`: “inactive”.

As for `c1ccc2c(c1)sc1ccccc12`, the result was inactive. Same read-out and setting: the same measure for `CCN(CC)c1ccccc1`: “inactive”; for `O=C(O)C(F)(F)OC(F)(F)C(F)(F)OC(F)(F)C(=O)O`: “inactive”.

For the compound `O=C(O)C1C(C(=O)O)C2(Cl)C(Cl)=C(Cl)C1(Cl)C2(Cl)Cl` (stereo not given), the outcome was inactive. Consider `COCCOCCO`, for which the outcome was inactive. What is called AC50 is the midpoint of the concentration-response curve, whichever way the signal moves. On to `O=c1ssc(Cl)c1Cl`, for which the AC50 is 6.46 µM (active). `Nc1ccc([N+](=O)[O-])cc1Cl`: the outcome was inactive. Still for that read-out and setting: the same measure for `CSC(C)(C)C=NO`: “inactive”. Same read-out and setting: the same measure for `CC(Cl)CN(C)C` (stereo not given): “inactive”. Regarding `CCCCC(CC)COP(=O)(Oc1ccccc1)Oc1ccccc1` (stereo not given), the AC50 was 20 µM (active). Same read-out and setting: the same measure for `CCCN(CCC)c1c([N+](=O)[O-])cc(C(C)C)cc1[N+](=O)[O-]`: 30.8 µM (active); for `C=CC(=O)OCC(CC)(COC(=O)C=C)COC(=O)C=C`: 2.93 µM (active). For `CCC1(c2ccccc2)C(=O)N=C(O)NC1=O` (stereo not given), the outcome was inactive. For the compound `O=S1(=O)OCC2C(CO1)C1(Cl)C(Cl)=C(Cl)C2(Cl)C1(Cl)Cl` (stereo not given), the outcome was inactive. In the case of `COP(=O)(CCC(=O)NCO)OC`, the outcome was inactive. Consider `OCC(F)(F)OC(F)(F)C(F)(F)OC(F)(F)CO`, for which the outcome was inactive. Still for that read-out and setting: the same measure for `CCOc1ccc(C(C)(C)COCc2cccc(Oc3ccccc3)c2)cc1`: “inactive”; for `CCOC(=O)c1ccccc1C(=O)OCC`: “inactive”; for `O=C(O)C(F)(F)OC(F)(F)C(F)(F)OC(F)(F)F`: “inactive”. In the case of `ClC(Cl)=C(c1ccc(Cl)cc1)c1ccccc1Cl`, the AC50 is 33.4 µM (active).

With `Nc1ccc2ccccc2c1`, the outcome was inactive.

For `CCOP(=S)(OCC)SCn1nnc2ccccc2c1=O`, the result was inactive.

On to `[N-]=[N+]=[N-]`, for which the result was inactive.

`O=P1(N(CCCl)CCCl)NCCCO1` (stereo not given): the outcome was inactive.

In the case of `O=[N+]([O-])c1ccccc1`, the result was inactive. As for `Cc1ccc([N+](=O)[O-])cc1C`, the result was inactive. With `CC(Cc1ccc(OCC(=O)O)cc1)NCC(O)c1csc(C(F)(F)F)n1` (stereo not given), the outcome was inactive. Still for that read-out and setting: the same measure for `Cc1c([N+](=O)[O-])cc2c(c1[N+](=O)[O-])C(C)(C)CC2(C)C`: “inactive”; for `O=S(=O)(F)C(F)(F)C(F)(F)C(F)(F)C(F)(F)C(F)(F)C(F)(F)C(F)(F)C(F)(F)F`: “inactive”; for `CC(C)(C)c1ccc(O)cc1`: “inactive”. The same measure, in the same setting: the same measure for `CCOS(=O)(=O)OCC`: “inactive”; for `COC(=O)C(F)(F)C(F)(F)OC(F)(C(F)(F)F)C(F)(F)OC(F)=C(F)F` (stereo not given): “inactive”.

Take `CCCCC(CC)COC(=O)c1c(Br)c(Br)c(Br)c(Br)c1C(=O)OCC(CC)CCCC` (stereo not given): the outcome was inactive. Regarding `CCCCCCCc1ccc(O)cc1`, the AC50 was 35.8 µM (active).
